What follows are sequences tested on PPARg DBDmut:RXRa IVT, anti-PPARg (DBD mutation: PPARg1 K132A/R137A, NR concentration 270 nM, RXRa partner concentration 90 nM) (assay: PBM binding z-score (relative to random genomic background probes); higher = stronger binding; sequences stand for … in GC…GCGATTGACAGCGTAGAATGAAGG).
Outline: (§1)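 Antibodies against each partner of ligand-free nuclear receptor dimers (one per run) detected binding on custom Agilent 4×180K protein-binding microarrays after 1 h incubation. The double-stranded probes had 34-nt variable regions carrying direct-repeat seeds, single-nucleotide variants, half-site ablations and random human genomic background sequences. Binding z-scores, from regression-normalized fluorescence, use the random background probes as reference.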

Going from CGAACGAAGGCATGAGTTGATAGCAAATGCCGAT to AGTCAAAGTTCAACTAGGTAACGTAAGATATGCT, the PBM binding z-score rises from -1.26 to 2.11.

First: CCTTCCGGGTCACGAGGTTATAGCACGACGAGCG
Second: CCTACTGGGCCCAGGTCATTGATCAGTCAAAGCA
The PBM binding z-score of the first is higher: 0.639 for the first, -0.756 for the second.

Going from CTACCAAGGTGAACAAGGTAGTTGATTACTATTC to TCTATAAGTTGATTAGGGCAACCGAAACAGCGGA, the PBM binding z-score rises from 0.56 to 0.91.

First: CCTAGCAGGCCAATATGGGTCACTCAAGGCTTGA
Second: GCTCGGAGGCCAAGGTCAGAGCTTTGTCCGTAGA
The PBM binding z-score of the first is higher: -0.447 for the first, -1.23 for the second.

Compared with GCTATTAGATGAAAGGGCAACCGAATGATTCTCG, CCCACTGGGCCATCAGGTCATTGATATCAACGTT is lower in PBM binding z-score: 0.246 for the first, 0.243 for the second.

First: ACAGACAGGTGATGAAGGAAACTCAGGCTATCAT
Second: ACTAGTTGGTCAGCTGAGGTCACGCACAATTCGG
The PBM binding z-score of the first is lower: 0.678 for the first, 0.779 for the second.

Going from ATCTCTAGGTAACAAGTTCAGTTAAAGAGAGGAC to CGTCAAAGTTCAACTAAGGTAACGTAAAGCACGC, the PBM binding z-score falls from 1.33 to 1.23.

Going from CCTAGCAGGCCAGGGCCACTCAAGCATTTCGCTT to CCTACTGGGCCATCAGGTCTTTGATATCAACGTT, the PBM binding z-score rises from -1.54 to -0.465.

Compared with AGTCAAAGTTCATCTAGGTAACGTCAGATATGCT, ACTAGCAGGCCAAGGGTCACTCATGATTAGTCCG is lower in PBM binding z-score: 2.61 for the first, 0.294 for the second.

First: TCATATAGGTAAAGGTGAAAGTTGAACGATATGA
Second: TGAATGAGTTTAAAGATCAGGGAACGTGGCGTCG
The PBM binding z-score of the first is higher: 1.52 for the first, 0.667 for the second.

Going from CGTCCACGGTCAATGCTAGGTCAGTGAAAGCATT to CAAACTCGGTCACCGGAAGGTCAAAGTCCGCATG, the PBM binding z-score rises from -0.899 to 0.644.

First: GCGACTGGGGCAAAGCGGGTTACCATAAGGTTGG
Second: AGAATGAGGTTATACGTAGATCAGGAAAGAAAGT
The PBM binding z-score of the first is lower: -0.432 for the first, 1.21 for the second.

Compared with ATATGTAGGTTAGCTGGGGCCATTCAGACTAGGC, TCTAGCAGGCCAGAGGGTCAATCAAGAGGTACGG is lower in PBM binding z-score: 1.64 for the first, -2.08 for the second.

First: ACTTACGGGTCAACGAGGTGATAGCACGCGTATA
Second: CCTACTGGGCCACGAAAGGTCATTGTTTCAGTGA
The PBM binding z-score of the first is higher: 2.02 for the first, 1.13 for the second.

First: ATACCAAGGTGATCGTCAGGTCGTTGATACTAAC
Second: CCGCCTAGGTCAGGGCCAGTATAGGAGGAACGTT
The PBM binding z-score of the first is higher: 0.616 for the first, -1.13 for the second.

Compared with ATCTCTAGGTAACGTTCAGTGAAAGATCGATAGA, CATACAGGGTCAGGTAGGCCAGAGTAGGGACGGC is lower in PBM binding z-score: 1.78 for the first, 0.416 for the second.

First: CATACAGGGTCAGCTAGGCCAGAGTAGGGACGGC
Second: ATAACGAGGGCAATGAGTTGATAGCACGGGTGGC
The PBM binding z-score of the first is lower: 0.615 for the first, 1.02 for the second.

First: CTTACAGGGTCAGCTAGGCCAGAGTAGGGACGGC
Second: TCTTGTAGATCAACAGGAGGTTACGAAAGATCGA
The PBM binding z-score of the first is lower: -0.146 for the first, 0.791 for the second.

Compared with CCGCCTGGGGCAGAAAGGTTACCATACCATCCGG, ATGGAAAGGTCGACGAGGTGAGTATACACCGTTT is higher in PBM binding z-score: -1.12 for the first, 0.736 for the second.

Compared with TCTTGTAGATCAATAGAGGTTACGAAAGTGCGCT, TCTATTAGTTGAAGGGCAACTGACGAGTCCGTTT is lower in PBM binding z-score: 0.944 for the first, 0.468 for the second.

These sequences were tested on PPARg DBDmut IVT, anti-PPARg (DBD mutation: PPARg1 K132A/R137A, NR concentration 270 nM) in the same assay as above.
Outline: as §1

Compared with CGAACGAAGGCATGAGTTGATAGCAAATGCCGAT, AGTCAAAGTTCAACTAGGTAACGTAAGATATGCT is higher in PBM binding z-score: -0.962 for the first, 1.11 for the second.

Going from CCTTCCGGGTCACGAGGTTATAGCACGACGAGCG to CCTACTGGGCCCAGGTCATTGATCAGTCAAAGCA, the PBM binding z-score falls from -0.0446 to -1.2.

Compared with CTACCAAGGTGAACAAGGTAGTTGATTACTATTC, TCTATAAGTTGATTAGGGCAACCGAAACAGCGGA is higher in PBM binding z-score: 0.814 for the first, 0.949 for the second.

Going from CCTAGCAGGCCAATATGGGTCACTCAAGGCTTGA to GCTCGGAGGCCAAGGTCAGAGCTTTGTCCGTAGA, the PBM binding z-score falls from -0.637 to -1.94.

First: GCTATTAGATGAAAGGGCAACCGAATGATTCTCG
Second: CCCACTGGGCCATCAGGTCATTGATATCAACGTT
The PBM binding z-score of the first is higher: 0.212 for the first, 0.0844 for the second.

First: ACAGACAGGTGATGAAGGAAACTCAGGCTATCAT
Second: ACTAGTTGGTCAGCTGAGGTCACGCACAATTCGG
The PBM binding z-score of the first is higher: 0.42 for the first, -0.0173 for the second.

Going from ATCTCTAGGTAACAAGTTCAGTTAAAGAGAGGAC to CGTCAAAGTTCAACTAAGGTAACGTAAAGCACGC, the PBM binding z-score falls from 1.39 to 0.815.

Going from CCTAGCAGGCCAGGGCCACTCAAGCATTTCGCTT to CCTACTGGGCCATCAGGTCTTTGATATCAACGTT, the PBM binding z-score rises from -0.795 to -0.285.

Going from AGTCAAAGTTCATCTAGGTAACGTCAGATATGCT to ACTAGCAGGCCAAGGGTCACTCATGATTAGTCCG, the PBM binding z-score falls from 1.98 to -0.197.

First: TCATATAGGTAAAGGTGAAAGTTGAACGATATGA
Second: TGAATGAGTTTAAAGATCAGGGAACGTGGCGTCG
The PBM binding z-score of the first is higher: 1.41 for the first, -0.281 for the second.

Going from CGTCCACGGTCAATGCTAGGTCAGTGAAAGCATT to CAAACTCGGTCACCGGAAGGTCAAAGTCCGCATG, the PBM binding z-score rises from -1.45 to 0.562.

First: GCGACTGGGGCAAAGCGGGTTACCATAAGGTTGG
Second: AGAATGAGGTTATACGTAGATCAGGAAAGAAAGT
The PBM binding z-score of the first is lower: -0.894 for the first, 0.76 for the second.

First: ATATGTAGGTTAGCTGGGGCCATTCAGACTAGGC
Second: TCTAGCAGGCCAGAGGGTCAATCAAGAGGTACGG
The PBM binding z-score of the first is higher: 1.69 for the first, -0.99 for the second.

Going from ACTTACGGGTCAACGAGGTGATAGCACGCGTATA to CCTACTGGGCCACGAAAGGTCATTGTTTCAGTGA, the PBM binding z-score falls from 1.22 to 0.571.

First: ATACCAAGGTGATCGTCAGGTCGTTGATACTAAC
Second: CCGCCTAGGTCAGGGCCAGTATAGGAGGAACGTT
The PBM binding z-score of the first is higher: -0.131 for the first, -2.07 for the second.

Compared with ATCTCTAGGTAACGTTCAGTGAAAGATCGATAGA, CATACAGGGTCAGGTAGGCCAGAGTAGGGACGGC is lower in PBM binding z-score: 1.73 for the first, 0.457 for the second.

Going from CATACAGGGTCAGCTAGGCCAGAGTAGGGACGGC to ATAACGAGGGCAATGAGTTGATAGCACGGGTGGC, the PBM binding z-score falls from 1.03 to 0.667.

Compared with CTTACAGGGTCAGCTAGGCCAGAGTAGGGACGGC, TCTTGTAGATCAACAGGAGGTTACGAAAGATCGA is higher in PBM binding z-score: -0.1 for the first, 0.725 for the second.

Compared with CCGCCTGGGGCAGAAAGGTTACCATACCATCCGG, ATGGAAAGGTCGACGAGGTGAGTATACACCGTTT is higher in PBM binding z-score: -1.51 for the first, 1.01 for the second.

Going from TCTTGTAGATCAATAGAGGTTACGAAAGTGCGCT to TCTATTAGTTGAAGGGCAACTGACGAGTCCGTTT, the PBM binding z-score falls from 0.638 to 0.573.
